Assay results from PubChem BioAssay (Tox21).
Results filed as inconclusive are left out. Activity calls are given as the source filed them. Unless noted, calls come from the whole dose curve; as a rule, active = well fitted curve in the direction sought with a large enough effect in the repeat runs; inconclusive = weak or mixed curves; inactive = no such curve, though single readings can be large; an effect the other way counts as inactive or inconclusive.

Key:
[1] = Human pregnane X receptor (PXR) small molecule agonists, qHTS cell viability counter screen (AID 1346977); note: nearly all actives have a fitted effect of over 50% in size
How it was run: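 PXR-Luc HepG2 cells in medium with 5% charcoal-stripped FBS were pre-incubated 5hr, then exposed to compounds for 24hr at 37C. Viability was read in the same wells by CellTiter-Fluor fluorescence, reagent added after 23hr with a 1hr incubation.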

[2] = Caspase-3/7 induction in HepG2 cells by small molecules, qHTS assay (AID 1346978); note: nearly all actives have a fitted effect of over 15% in size
How it was run: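 Wild-type HepG2 cells (2,000/well) were settled 5 h at 37 C, 5% CO2, then exposed to compounds in DMSO for 17 h. Caspase-3/7 activity was read by luminescence 30 min after adding Caspase-Glo 3/7 reagent at room temperature.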

[3] = Caspase-3/7 induction in CHO-K1 cells by small molecules, qHTS cell viability counter screen (AID 1346979); note: nearly all actives have a fitted effect of over 35% in size
How it was run: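 Wild-type CHO-K1 cells were seeded at 1,500 per well, rested 5hr at 37 C, then exposed to compounds in DMSO. After 16hr, CellTiter-Fluor reagent was added and fluorescence read 1hr later as the viability measure.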

[4] = Caspase-3/7 induction in CHO-K1 cells by small molecules, qHTS assay (AID 1346980); note: nearly all actives have a fitted effect of over 15% in size
How it was run: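 Wild-type cells were seeded at 1,500 per well and settled 5 hr at 37 C, 5% CO2, then exposed to DMSO-dissolved compounds for 17 hr. Caspase-Glo 3/7 reagent was added, and luminescence was read after 30min at room temperature.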

[5] = Caspase-3/7 induction in HepG2 cells by small molecules, qHTS cell viability counter screen (AID 1346981); note: series mostly up to about 92 µM; nearly all actives have a fitted effect of over 30% in size
How it was run: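 Viability determined by CellTiter-Fluor fluorescence in HepG2 wells also used for the luminescent Caspase-Glo 3/7 read. Compounds were present for 16 hr at 37 C, 5% CO2 before reagent addition.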

[6] = target: Nuclear receptor subfamily 1 group I member 2 (Homo sapiens) (UniProt O75469); experiment: Human pregnane X receptor (PXR) small molecule agonists, qHTS assay (AID 1346982); note: nearly all actives have a fitted effect of over 35% in size
How it was run: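 Compound-induced hPXR transactivation of a CYP3A4 luciferase reporter was scored in HepG2 PXR-Luc cells over 24 hr at 37 C, 5% CO2, by luminescence.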

[7] = target: Acetylcholinesterase (Homo sapiens) (UniProt P22303); experiment: Acetylcholinesterase (AChE) small molecule antagonists: colormetric cell-based qHTS assay (AID 1347395; calls by dose curve; note: nearly all actives have a fitted effect of over 30% in size)
How it was run: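 SH-SY5Y cells, plated overnight at 37 C, were exposed to compounds for 30 min at 37 C and 5% CO2. Acetylthiocholine plus DTNB was then added, and thiocholine from endogenous AChE was quantified colorimetrically after 90 min at 37 C.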

[8] = target: Acetylcholinesterase (Homo sapiens) (UniProt P22303); experiment: Acetylcholinesterase (AChE) small molecule antagonists: enzyme-based qHTS assay (AID 1347397; calls by dose curve; note: nearly all actives have a fitted effect of over 55% in size); conditions: Potency: AChE enzyme activity inhibition; outcome: AChE enzyme activity inhibition
How it was run: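 Human recombinant acetylcholinesterase; substrate acetylthiocholine; thiocholine quantified with DTNB (colorimetric). Compound preincubation 30 min RT; reaction 10 min RT.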

[9] = target: Acetylcholinesterase (Homo sapiens) (UniProt P22303); experiment: Acetylcholinesterase (AChE) small molecule antagonists: fluorescence cell-based qHTS assay (AID 1347398; calls by dose curve; note: nearly all actives have a fitted effect of over 50% in size); conditions: Potency: AChE activity; outcome: AChE activity
How it was run: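 Thiocholine generated from acetylthiocholine by SH-SY5Y cell AChE is detected with Thiolite Green (Ex/Em 490/520 nm) after 40 min at room temperature, following 30 min compound pretreatment at 37 C.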

[10] = target: Acetylcholinesterase (Homo sapiens) (UniProt P22303); experiment: Acetylcholinesterase (AChE) small molecule antagonists: enzyme-based qHTS assay with human liver microsomes (AID 1347399; calls by dose curve; note: nearly all actives have a fitted effect of over 60% in size); conditions: Potency: qHTS inhibition; outcome: qHTS inhibition
How it was run: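 Recombinant human AChE (50 mU/mL in the enzyme mix) and human liver microsomes (0.25 mg/mL final) were preincubated with compound and NADPH (0.25 mg/mL final) for 30 min at 37 C. Acetylthiocholine/DTNB was then added; thiocholine was read colorimetrically after 10 min at room temperature.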

[11] = target: Cytochrome P450 2D6 (Homo sapiens) (UniProt P10635); experiment: Cytochrome P450 Family 2 Subfamily D Member 6 (CYP2D6) small molecule antagonists: luciferase reporter qHTS assay (AID 1671196); note: nearly all actives have a fitted effect of over 50% in size; note: potency is the fitted concentration of half-maximal effect
How it was run: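 Each well received CYP2D6 with its proluciferin substrate and chemical, sat 10 min, then got NADPH regeneration solution for 1 h at room temperature. Luminescence in RLU served as the activity measure.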

[12] = target: Cytochrome P450 2C19 (Homo sapiens) (UniProt P33261); experiment: Cytochrome P450 Family 2 Subfamily C Member 19 (CYP2C19) small molecule antagonists: luciferase reporter qHTS assay (AID 1671197); note: series mostly up to about 120 µM; nearly all actives have a fitted effect of over 65% in size
How it was run: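 Compounds were tested on CYP2C19 activity via proluciferin conversion to luciferin. The 37C, 1 h reaction followed NADPH addition; detection reagent stopped it.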

[13] = target: Cytochrome P450 2C9 (Homo sapiens) (UniProt P11712); experiment: Cytochrome P450 Family 2 Subfamily C Member 9 (CYP2C9) small molecule antagonists: luciferase reporter qHTS assay (AID 1671198); note: series mostly up to about 120 µM; nearly all actives have a fitted effect of over 50% in size
How it was run: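 CYP2C9 activity was measured with a P450-Glo proluciferin substrate. Enzyme–substrate mix was held with compound for 10 min at room temperature, then NADPH regeneration solution was added for 1 h at 37C. Luciferin product was read as luminescence.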

[14] = target: Cytochrome P450 1A2 (Homo sapiens) (UniProt P05177); experiment: Cytochrome P450 Family 1 Subfamily A Member 2 (CYP1A2) small molecule antagonists: luciferase reporter qHTS assay (AID 1671199); note: nearly all actives have a fitted effect of over 50% in size; note: potency is the fitted concentration of half-maximal effect
How it was run: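 Enzymatic CYP1A2 assay, human, luminescent: 10 min compound–enzyme–substrate preincubation, 1 h NADPH-dependent turnover, 20 min detection step, room temperature throughout. Reduced light indicates lower CYP1A2 activity.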

[15] = target: Voltage-gated inwardly rectifying potassium channel KCNH2 (Homo sapiens) (UniProt Q12809); experiment: Human Ether-a-go-go-Related Gene (hERG) channel small molecule antagonists: fluorescence cell-based qHTS assay (AID 1671200)
How it was run: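 U2OS cells expressing the channel were plated at 1000 cells/well, incubated overnight at 37 C, then loaded with FluxOR II thallium-sensitive dye for 1 h at room temperature in the dark, with a further 10 min at room temperature before stimulation.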

[16] = target: Cytochrome P450 3A4 (Homo sapiens) (UniProt P08684); experiment: Cytochrome P450 Family 3 Subfamily A Member 4 (CYP3A4) small molecule antagonists: luciferase reporter qHTS assay (AID 1671201)
How it was run: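 P450-Glo CYP3A4 system with proluciferin substrate; compounds preincubated 10 min RT with enzyme-substrate mix, then NADPH regeneration added for 1 h RT. Detection reagent 20 min, luminescence read as relative luminescence units.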

[17] = target: Nuclear receptor subfamily 1 group I member 2 (Rattus norvegicus) (UniProt Q9R1A7); experiment: Rat pregnane X receptor (rPXR) activation by small molecules, qHTS assay (AID 1346983); conditions: rPXR luciferase reporter cells, One-Glo luminescence, 24 h; active compounds read high; note: nearly all actives have a fitted effect of over 20% in size
How it was run: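 Cell-based rPXR luciferase reporter assay, 2,000 cells per well, rested 5hr at 37 C before compound addition in DMSO, then 24 hr at 37 C. One-Glo reagent was added and luminescence read after 30 min at room temperature.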

[18] = target: Nuclear receptor subfamily 1 group I member 2 (Homo sapiens) (UniProt O75469); experiment: CYP3A4 induction through human pregnane X receptor (PXR) by small molecules, qHTS assay (AID 1346984); note: nearly all actives have a fitted effect of over 40% in size
How it was run: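 Readings come from a luciferase reporter: DPX-2 cells, which are HepG2 cotransfected with PXR and a CYP3A4-promoter construct, were exposed to test compounds for 24 h at 37C before One-Glo detection.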

[19] = target: Nuclear receptor subfamily 1 group I member 2 (Homo sapiens) (UniProt O75469); experiment: Human pregnane X receptor (PXR) activation by small molecules, qHTS assay (AID 1346985); note: nearly all actives have a fitted effect of over 40% in size
How it was run: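 DPX-2 cells (HepG2 co-transfected with a PXR response element and a CYP3A4-promoter luciferase construct) were seeded at 2,000 per well, rested 5 hr at 37C, then exposed to DMSO-dissolved compounds for 24 hr. Activation was read as luciferase luminescence.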
% is set by controls: 0 for no effect and ±100 for the full control effect.

Cytochrome P450 2C19 (Homo sapiens), sequence (P33261 whole entry, looked up): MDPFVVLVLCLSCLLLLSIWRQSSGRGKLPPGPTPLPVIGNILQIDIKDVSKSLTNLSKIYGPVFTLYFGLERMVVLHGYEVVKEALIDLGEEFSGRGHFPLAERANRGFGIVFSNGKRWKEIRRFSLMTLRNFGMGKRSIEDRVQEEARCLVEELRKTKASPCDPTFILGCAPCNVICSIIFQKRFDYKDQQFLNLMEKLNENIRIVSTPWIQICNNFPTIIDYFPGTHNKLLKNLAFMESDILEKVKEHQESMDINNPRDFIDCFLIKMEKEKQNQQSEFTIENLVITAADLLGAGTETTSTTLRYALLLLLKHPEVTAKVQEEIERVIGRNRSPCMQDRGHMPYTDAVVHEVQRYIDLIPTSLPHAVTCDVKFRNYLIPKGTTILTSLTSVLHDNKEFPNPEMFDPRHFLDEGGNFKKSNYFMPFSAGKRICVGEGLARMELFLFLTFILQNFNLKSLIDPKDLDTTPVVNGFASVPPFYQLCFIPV
Acetylcholinesterase (Homo sapiens), sequence (P22303 whole entry, looked up): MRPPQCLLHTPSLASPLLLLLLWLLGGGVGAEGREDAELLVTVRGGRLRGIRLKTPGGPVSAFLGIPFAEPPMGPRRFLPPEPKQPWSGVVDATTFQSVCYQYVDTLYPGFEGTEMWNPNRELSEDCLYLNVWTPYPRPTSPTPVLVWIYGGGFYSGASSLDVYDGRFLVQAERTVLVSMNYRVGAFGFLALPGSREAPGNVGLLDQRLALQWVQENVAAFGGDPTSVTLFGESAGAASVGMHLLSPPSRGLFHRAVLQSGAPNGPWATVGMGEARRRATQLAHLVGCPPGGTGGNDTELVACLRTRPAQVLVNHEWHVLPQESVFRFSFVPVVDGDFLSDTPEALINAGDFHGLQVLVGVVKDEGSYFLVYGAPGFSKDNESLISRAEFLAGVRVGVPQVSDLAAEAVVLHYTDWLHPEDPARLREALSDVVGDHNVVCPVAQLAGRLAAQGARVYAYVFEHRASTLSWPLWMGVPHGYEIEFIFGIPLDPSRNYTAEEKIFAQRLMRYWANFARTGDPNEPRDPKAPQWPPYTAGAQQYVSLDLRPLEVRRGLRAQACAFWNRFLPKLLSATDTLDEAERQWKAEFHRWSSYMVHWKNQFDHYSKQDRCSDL
Nuclear receptor subfamily 1 group I member 2 (Homo sapiens), sequence (O75469 whole entry, looked up): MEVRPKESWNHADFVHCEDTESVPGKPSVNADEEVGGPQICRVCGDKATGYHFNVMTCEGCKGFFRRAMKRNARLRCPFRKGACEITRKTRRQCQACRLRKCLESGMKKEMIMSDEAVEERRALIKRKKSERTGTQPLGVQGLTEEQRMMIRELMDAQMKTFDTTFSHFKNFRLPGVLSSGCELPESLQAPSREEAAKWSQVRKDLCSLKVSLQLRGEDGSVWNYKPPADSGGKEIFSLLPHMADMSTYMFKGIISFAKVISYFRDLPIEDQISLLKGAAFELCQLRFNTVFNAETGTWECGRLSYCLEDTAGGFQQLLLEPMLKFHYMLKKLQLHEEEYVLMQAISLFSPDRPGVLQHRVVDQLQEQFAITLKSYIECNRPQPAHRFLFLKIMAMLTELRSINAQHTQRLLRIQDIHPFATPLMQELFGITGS
Voltage-gated inwardly rectifying potassium channel KCNH2 (Homo sapiens), sequence (Q12809 whole entry, looked up): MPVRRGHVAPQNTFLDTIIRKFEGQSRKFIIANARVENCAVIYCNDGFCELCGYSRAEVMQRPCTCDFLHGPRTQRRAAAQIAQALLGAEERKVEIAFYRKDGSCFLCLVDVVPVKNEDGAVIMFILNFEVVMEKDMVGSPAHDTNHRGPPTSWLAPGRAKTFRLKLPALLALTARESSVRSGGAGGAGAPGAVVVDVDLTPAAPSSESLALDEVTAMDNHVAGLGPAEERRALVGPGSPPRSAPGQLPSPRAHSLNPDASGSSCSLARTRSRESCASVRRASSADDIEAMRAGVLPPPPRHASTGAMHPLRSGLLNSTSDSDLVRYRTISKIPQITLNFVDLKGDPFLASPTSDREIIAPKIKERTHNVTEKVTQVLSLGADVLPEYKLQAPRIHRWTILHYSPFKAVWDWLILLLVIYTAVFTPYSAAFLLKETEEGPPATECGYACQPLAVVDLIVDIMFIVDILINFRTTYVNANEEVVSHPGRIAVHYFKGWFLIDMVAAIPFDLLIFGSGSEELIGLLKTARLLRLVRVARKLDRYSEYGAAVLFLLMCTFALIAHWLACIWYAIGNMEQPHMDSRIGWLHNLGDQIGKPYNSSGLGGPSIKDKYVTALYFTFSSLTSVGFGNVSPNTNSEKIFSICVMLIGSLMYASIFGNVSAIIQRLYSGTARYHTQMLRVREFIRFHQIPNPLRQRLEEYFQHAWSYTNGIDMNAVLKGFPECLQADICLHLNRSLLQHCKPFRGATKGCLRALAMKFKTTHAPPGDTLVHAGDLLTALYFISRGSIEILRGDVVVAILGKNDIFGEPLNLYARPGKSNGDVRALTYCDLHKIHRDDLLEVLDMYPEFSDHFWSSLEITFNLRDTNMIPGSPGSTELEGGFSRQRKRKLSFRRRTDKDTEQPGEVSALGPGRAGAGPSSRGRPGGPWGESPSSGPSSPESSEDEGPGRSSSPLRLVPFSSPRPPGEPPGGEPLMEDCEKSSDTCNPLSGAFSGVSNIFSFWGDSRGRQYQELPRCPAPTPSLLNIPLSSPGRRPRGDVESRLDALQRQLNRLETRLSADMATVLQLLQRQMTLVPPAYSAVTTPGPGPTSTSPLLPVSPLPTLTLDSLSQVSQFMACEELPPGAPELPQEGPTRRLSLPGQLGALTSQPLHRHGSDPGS
Cytochrome P450 1A2 (Homo sapiens), sequence (P05177 whole entry, looked up): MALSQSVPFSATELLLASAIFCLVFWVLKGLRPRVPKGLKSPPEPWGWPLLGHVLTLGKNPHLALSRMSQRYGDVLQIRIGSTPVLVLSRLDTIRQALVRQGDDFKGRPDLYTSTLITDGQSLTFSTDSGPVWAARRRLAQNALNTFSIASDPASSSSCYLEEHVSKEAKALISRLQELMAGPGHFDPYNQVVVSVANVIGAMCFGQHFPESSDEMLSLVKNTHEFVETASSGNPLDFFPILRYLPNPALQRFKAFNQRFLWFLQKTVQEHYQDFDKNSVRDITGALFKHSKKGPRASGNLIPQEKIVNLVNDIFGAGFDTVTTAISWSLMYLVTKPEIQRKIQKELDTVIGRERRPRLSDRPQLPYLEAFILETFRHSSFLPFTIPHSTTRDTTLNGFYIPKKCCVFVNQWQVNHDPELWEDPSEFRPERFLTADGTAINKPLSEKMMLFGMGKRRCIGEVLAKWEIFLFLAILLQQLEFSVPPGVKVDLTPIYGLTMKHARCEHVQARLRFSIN
Nuclear receptor subfamily 1 group I member 2 (Rattus norvegicus), sequence (Q9R1A7 whole entry, looked up): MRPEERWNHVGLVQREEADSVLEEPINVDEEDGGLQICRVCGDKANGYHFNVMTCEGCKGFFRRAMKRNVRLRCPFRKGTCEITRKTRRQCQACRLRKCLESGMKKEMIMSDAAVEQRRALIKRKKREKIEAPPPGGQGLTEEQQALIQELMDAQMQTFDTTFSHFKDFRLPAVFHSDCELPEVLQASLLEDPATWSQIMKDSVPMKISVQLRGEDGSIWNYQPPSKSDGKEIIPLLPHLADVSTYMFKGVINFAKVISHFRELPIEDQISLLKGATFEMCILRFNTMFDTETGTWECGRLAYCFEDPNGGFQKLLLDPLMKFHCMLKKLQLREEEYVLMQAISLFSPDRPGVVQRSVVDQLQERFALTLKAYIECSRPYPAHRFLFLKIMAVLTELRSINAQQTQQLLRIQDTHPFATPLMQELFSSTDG
Cytochrome P450 3A4 (Homo sapiens), sequence (P08684 whole entry, looked up): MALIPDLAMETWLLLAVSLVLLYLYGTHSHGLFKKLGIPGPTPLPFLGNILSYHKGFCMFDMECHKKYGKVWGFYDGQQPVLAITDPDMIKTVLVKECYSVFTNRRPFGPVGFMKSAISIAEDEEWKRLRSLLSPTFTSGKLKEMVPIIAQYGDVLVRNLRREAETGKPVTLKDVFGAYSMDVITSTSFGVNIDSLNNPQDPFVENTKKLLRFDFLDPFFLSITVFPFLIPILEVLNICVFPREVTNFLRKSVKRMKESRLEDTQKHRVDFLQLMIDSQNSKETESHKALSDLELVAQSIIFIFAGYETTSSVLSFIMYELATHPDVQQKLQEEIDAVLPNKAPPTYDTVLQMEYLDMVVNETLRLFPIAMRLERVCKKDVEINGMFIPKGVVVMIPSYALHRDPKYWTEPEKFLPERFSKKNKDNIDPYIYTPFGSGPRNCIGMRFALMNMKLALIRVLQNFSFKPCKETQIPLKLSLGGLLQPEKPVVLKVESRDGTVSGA
Cytochrome P450 2C9 (Homo sapiens), sequence (P11712 whole entry, looked up): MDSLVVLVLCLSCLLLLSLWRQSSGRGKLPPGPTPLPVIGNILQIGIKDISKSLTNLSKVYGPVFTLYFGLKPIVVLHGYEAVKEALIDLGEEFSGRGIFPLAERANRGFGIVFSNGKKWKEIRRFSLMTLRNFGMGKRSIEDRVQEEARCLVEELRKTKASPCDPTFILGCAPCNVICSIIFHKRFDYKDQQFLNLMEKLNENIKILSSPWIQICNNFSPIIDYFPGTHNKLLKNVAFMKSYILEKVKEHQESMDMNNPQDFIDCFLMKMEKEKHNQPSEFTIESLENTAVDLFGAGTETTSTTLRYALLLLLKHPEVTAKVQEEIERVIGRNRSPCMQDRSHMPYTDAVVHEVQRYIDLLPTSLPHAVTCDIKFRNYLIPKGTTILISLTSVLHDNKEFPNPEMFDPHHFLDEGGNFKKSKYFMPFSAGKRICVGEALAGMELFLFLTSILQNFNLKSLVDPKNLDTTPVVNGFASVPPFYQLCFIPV

CCOP(=O)(O)C(N)=O
inactive: Potency [1] | Potency [2] | Potency [3] | Potency [4] | Potency [5] | Potency [6] | Potency [7] | Potency [8] | Potency [9] | Potency [10] | Potency [11] | Potency [12] | Potency [13] | Potency [14] | Potency [15] | Potency [16]

CCOc1cccc(C2(N3CCN(c4ccccc4)CC3)CCC(C)CC2)c1 (stereo not given)
active: Potency [14] 20 µM
inactive: Potency [1] | Potency [2] | Potency [3] | Potency [4] | Potency [5] | Potency [6] | outcome [7] | outcome [8] | outcome [9] | outcome [10] | Potency [11] | Potency [15] | Potency [16]

C[N+](C)(C)CCOC(=O)C(O)(c1ccccc1)c1ccccc1
inactive: Potency [1] | Potency [2] | Potency [3] | Potency [4] | Potency [5] | Potency [6] | max activation [17] -2.47% | outcome [18] | Potency [19] | Potency [7] | Potency [9] | Potency [10] | Potency [12] | Potency [13] | Potency [14] | Potency [15] | Potency [16]
active: Potency [11] 15.5 µM

C[N+]1(CCC(C(N)=O)(c2ccccc2)c2ccccc2)CCCCC1
inactive: Potency [1] | Potency [2] | Potency [3] | Potency [4] | Potency [5] | Potency [6] | max activation [17] -4.99% | outcome [18] | Potency [19] | Potency [7] | Potency [8] | Potency [10] | Potency [12] | Potency [13] | Potency [15] | Potency [16]
active: Potency [11] 8.71 µM

C1CS1
active: Potency [14] 64.9 µM
inactive: Potency [1] | Potency [2] | Potency [3] | Potency [4] | Potency [5] | Potency [6] | Potency [7] | Potency [8] | Potency [9] | Potency [10] | Potency [11] | Potency [12] | Potency [13] | Potency [15] | Potency [16]

COc1ccccc1N1CCNCC1
inactive: Potency [1] | Potency [2] | Potency [3] | Potency [4] | Potency [5] | Potency [6] | max activation [17] -3.01% | outcome [18] | Potency [19] | Potency [11] | Potency [12] | Potency [13] | Potency [15] | Potency [16]

CCC1(C2=NCCN2)Cc2ccccc2O1 (stereo not given)
inactive: Potency [1] | Potency [2] | Potency [3] | Potency [4] | Potency [5] | Potency [6] | Potency [7] | Potency [8] | Potency [9] | Potency [10] | Potency [12] | Potency [13] | Potency [14] | Potency [15] | Potency [16]
active: Potency [11] 15.5 µM

CCN(C(C)=O)c1cccc(-c2ccnc3c(C#N)cnn23)c1
inactive: Potency [1] | Potency [2] | Potency [3] | Potency [4] | Potency [5] | Potency [6] | max activation [17] -2.18% | outcome [18] | Potency [19] | Potency [7] | Potency [9] | Potency [10] | Potency [15] | Potency [16]
